Several values for one entry are separate records, joined by “and”; a condition that tells them apart may be missing. Equal entries are not always repeated. Compounds without any hit were thinned out: in the full panel of roughly 83,000, 20% have a hit.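 Testing used 96-well plates and a 48-hour single-concentration exposure. Example: -40 means 40% of the starting cells died.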 A number with no mark means an inactive call. Activity calls are given as the source filed them. Rule for the calls: active = growth percent below 10; inactive = the rest.

This test deals with MDA-MB-468 breast. The test can be described thus: NCI-60 one-dose screen, 48 h (100 = growth as untreated, 0 = no growth, -100 = all killed). The settings on record: 10 µM unless noted.

As to `CC(CCCC(=O)O)c1ccoc1` (stereo not drawn), the growth is 119%. On to `O=C(CSc1nc2ccc([N+](=O)[O-])cc2[nH]1)Nc1cccc(C(F)(F)F)c1`, for which the growth was -8.14% (active).

For the molecule `CC(C)C1C2=C(NCCN1C(=O)Cc1ccccc1)C(C)(C)N(Cc1ccccc1)C2=O` (stereo not drawn), the growth was 95.5%.

As to `COc1ccc(C2=CN3CC=CC3CC2=O)cc1` (stereo not drawn), the growth was 95.3%. For the molecule `O=C(Nc1ccc(OS(=O)(=O)c2ccccc2)cc1)C12CC3CC(CC(C3)C1)C2`, the growth was 40.5%.

For the molecule `O=C(O)C1C(c2ccccc2)c2ccccc2C(O)C1CO` (stereo not drawn), the growth was 117%. As to `CC[C@@](C)(NC(=O)C(C)(C)NC(=O)[C@@H](NC(=O)[C@@H]1CCCN1C(=O)C(C)(C)NC(=O)[C@H](CC(C)C)NC(=O)CNC(=O)C(C)(C)NC(=O)[C@@H](NC(=O)C(C)(C)NC(=O)[C@H](CCC(N)=O)NC(=O)[C@H](C)NC(=O)C(C)(C)NC(=O)[C@H](C)NC(=O)C(C)(C)NC(=O)[C@@H]1CCCN1C(=O)C(C)(C)NC(C)=O)C(C)C)C(C)C)C(=O)N[C@@H](CCC(N)=O)C(=O)N[C@@H](CCC(N)=O)C(=O)N[C@H](CO)Cc1ccccc1`, the growth is -3.95% [4.25 µM] (active). Turning to `Nc1nc(Cl)nc2c1ncn2C1OC(CO)C(O)C1O` (stereo not drawn), the growth was 124% and 94.5%.

For the molecule `CCCc1cc(NC)nc(S(=O)(=O)CC)n1`, the growth is 119%. As to `Cc1sc(N=Nc2ccc(N(C)C)cc2)[n+]([O-])c1C`, the growth is 75.2%. On to `CC1=NC2=NN3C(=NN2C(c2ccccc2)=C1)N=NC(c1ccc(Br)cc1)=C3c1ccc(Br)cc1`, for which the growth is 105%. For `COc1ccc(C/C(C)=C(\c2ccc(O)cc2)c2ccc(OCCN3CCCCC3)cc2)cc1`, the growth is 70.2%. For the molecule `CC(C)c1nc(N(C)S(C)(=O)=O)nc(-c2ccc(F)cc2)c1/C=C/C(=O)C[C@@H](O)CC(=O)O`, the growth is 113%. Take `CN(C)c1nc(-c2ccco2)n2nc(-c3ccco3)cc2n1`: the growth is -22.1% (active).

`O=C(O)c1cn(C2CC2)c2cc(N3CCN(C(=O)/C=C/c4ccc(Cl)cc4)CC3)c(F)cc2c1=O`: the growth was 75.5%. On to `CCCCN(CCCC)CC(C)(C)C(O)c1ccc(OC)c2ccccc12` (stereo not drawn), for which the growth is 41.8%.

Turning to `CN1C(=O)[C@H]2c3c1cccc3[C@@]13NC(=O)O[C@H]1[C@H](CCC3(C)C)C2(C)C`, the growth was 78.6%. `COc1ccc(Cn2cc3c(c2-c2cc(OC)c(OC)c(OC)c2)CCc2c(CO)noc2-3)cc1`: the growth is -17.8% (active). On to `Oc1ccc(N=Nc2nccs2)c(O)c1`, for which the growth was 48.5%. `COc1cc(OC)cc(-c2ccc(-c3ccc(C(=N)N)cc3)s2)c1`: the growth is -81.3% (active). To `COc1ccc(-c2cc(C(=O)N3N=C(c4ccc(N)cc4)CC3c3ccc(OC)cc3)c3cc(OC)ccc3n2)cc1` (stereo not drawn) belongs 37.6%. With `CCNC(=O)N1CCc2cc(OC)c(OCCc3ccc(OC)c(N)c3)cc2C1c1cc(C)c(C)cc1C` (stereo not drawn), the growth is 42%. As to `COc1cc(-c2nn(C)nc2-c2cc3ccccc3s2)cc(OC)c1OC`, the growth is 39.8%.

Consider `Cc1cc(O)c(=O)cc2c1C[C@H]1CC(C)(C)/C=C/C[C@]3(C)Oc4cc(=O)c(O)cc(C)c4C[C@H]3C[C@H](O)[C@@]1(C)O2`, for which the growth was -16.7% (active) and -22.9% (active). To `COc1ccc(C(=O)c2cc(OC)c(OC)c(OC)c2)cc1/C=C/C(=O)c1ccc(F)cc1` belongs 90.4%; to `N#C/C(=C\c1cccc2cnccc12)n1nnc2cccc(F)c21`, 31.9%. For `CN1CCC2(CC1)NC(=O)c1c(c3ccc(Cl)c(Cl)c3n1C)C2C#N` (stereo not drawn), the growth is 9.36% (active). With `COc1ccc(C(=O)Nc2ncc(Cc3ccc(F)cc3)s2)cc1`, the growth is 22.4%. As to `CCC1CCC(C)NC1` (stereo not drawn), the growth is 92.4%.

On to `COc1ccc(/C(C)=C(\c2ccc(Cl)cc2)c2ccc(OCCCN(C)C)cc2)cc1`, for which the growth is 82.7%. With `O=C(/C=C/c1c[nH]c2ccccc12)c1cc2ccccc2o1`, the growth was 121%. Take `C[C@H](CCCC(=O)NCC#CCN1CCN(C)CC1)[C@H]1CC[C@H]2[C@@H]3CC[C@@H]4CC(=O)CC[C@]4(C)[C@H]3CC[C@]12C`: the growth is 91%.

`COc1ccc(Nc2ncccc2C(=O)NCc2cn(Cc3cccc(Oc4ccccc4)c3)nn2)cc1`: the growth was 4.17% (active). On to `CCOC(=O)c1ccc2c(c1)[n+](=O)c(C(=O)C1CCCS1)c(C(F)(F)F)n2[O-]` (stereo not drawn), for which the growth was -80.5% (active). On to `C[C@H]1[C@H](C)CC[C@]2(C(=O)N3CCN(C)CC3)CC[C@]3(C)C(=CC[C@@H]4[C@@]5(C)C/C(=C/c6cccnc6)C(=O)C(C)(C)[C@@H]5CC[C@]43C)[C@H]12`, for which the growth is -83.2% (active). In the case of `CC1(C)CC[C@]2(C(=O)N[C@H](CO)Cc3ccccc3)CC[C@]3(C)C(=CC[C@@H]4[C@@]5(C)CCCNC(C)(C)[C@@H]5CC[C@]43C)[C@@H]2C1`, the growth is 37.8%. Then `Cc1nc2sc(C(=O)Nc3cccc(Cl)c3)c(N)c2cc1C(O)c1ccccc1` (stereo not drawn), with 15.3%. In the case of `O=S1(=O)CCC(N(/N=C/c2ccco2)c2ccccc2)C1` (stereo not drawn), the growth was 108%. Turning to `CC(C)(CCCN=C(N)Nc1ccc(Cl)cc1)c1ccc(F)cc1`, the growth was 16.1%. Take `O=C1Nc2ccccc2/C1=C\c1cccc(/C=C2/C(=O)Nc3ccccc32)n1`: the growth was -33.2% (active). Take `O=c1[nH]cc(/C=N\Nc2ccccc2)c(=O)[nH]1`: the growth is 90.7%.

In the case of `CC(=O)Nc1ccc(S(=O)(=O)NC2CCCCC2)cc1`, the growth is 93.9%. As to `C=CCN(CC=C)C(=O)[C@H](CC)[C@@H]1CC[C@@H](C)[C@@H]([C@H](C)[C@@H](O)[C@@H](C)C(=O)[C@H](CC)C2O[C@]3(C=CC(=O)[C@]4(CC[C@@](C)([C@H]5CC[C@](O)(CC)[C@H](C)O5)O4)O3)[C@H](C)C[C@@H]2C)O1` (stereo partly drawn), the growth was -17.4% (active). In the case of `CC(=O)c1sc(Nc2cccc(Nc3nc(C)c(C)s3)c2)nc1C`, the growth was 55%. For `Nc1nc2c(ncn2[C@@H]2O[C@H](CS)[C@@H](O)[C@H]2O)c(=O)[nH]1`, the growth was 97.8%.

For the molecule `CO[C@H](C(=O)N[C@@H](CCCCNC(=O)OCc1ccccc1)C(=O)OC(C)(C)C)[C@@H]1Cc2cc3cc(OC4CC(OC5CC(O)C(O)C(C)O5)C(O)C(C)O4)c(C)c(O)c3c(O)c2C(=O)[C@H]1OC1CC(OC2CC(OC3CC(C)(O)C(O)C(C)O3)C(O)C(C)O2)C(O)C(C)O1` (stereo partly drawn), the growth is -37.5% (active). For `CN1CCN(C(=O)[C@]23CCC(C)(C)C[C@H]2C2=CC[C@@H]4[C@@]5(C)C/C(=C/c6ccncc6)C(=O)C(C)(C)[C@@H]5CC[C@@]4(C)[C@]2(C)CC3)CC1`, the growth was 44.6%. To `Cc1cc(=O)oc2cc(Oc3nc(Br)cn4c(Br)cnc34)ccc12` belongs 41.4%; to `CCN(CC)CCCC(C)N=c1cc(Nc2cc(=NC(C)CCCN(CC)CC)c3cc(OC)ccc3o2)oc2ccc(OC)cc12` (stereo not drawn), -76.8% (active); to `Cc1oc2ccc(O)c(CN3CCCCCC3)c2c1C(=O)Nc1ccc(C(F)(F)F)cc1`, 5.74% (active). For `Cc1cc(N/N=C/c2nc(-c3ccc(Br)cc3)oc2C)c2cc(Br)ccc2n1`, the growth is -5.21% (active).

Take `CC1(/C=C/c2ccc(-c3ccccc3)cc2)CCn2cnc3ncnc(c32)N1O` (stereo not drawn): the growth is -5.41% (active). Then `CCCCCc1ccc(S(=O)(=O)Nc2cc(-c3csc(NC(=O)CN4CCN(C)CC4)n3)ccc2N2CCN(C)CC2)cc1`, with 51.7%. With `Cc1ccc(/C=C(/C#N)n2nnc3ncccc32)cc1`, the growth is 24.4%. Take `Cc1nnc(NS(=O)(=O)c2ccc(N=Nc3ccc(N)nc3N)cc2)s1`: the growth is 120% and 132%. As to `CNc1nc(NC2CCCC2)nc(Sc2ccc(OC)cc2)n1`, the growth was 42.5% [100 µM]. For the molecule `CC(=O)N1N=C(c2ccc(Nc3nc(Nc4ccc(F)cc4)nc(Nc4ccc(Cl)cc4)n3)cc2)CC1c1ccc(Cl)cc1` (stereo not drawn), the growth was 104%. For `Cc1sc2c(c1C)c(=O)nc1c(-c3nc4ccccc4s3)n[nH]n12`, the growth was 101%. In the case of `COc1ccc2c(c1)/C(=N/c1n[nH]c(=S)s1)C(=O)N2`, the growth was 17.1%. Take `COc1ccc(Oc2nc(Nc3ccc(N4CCCCC4)nc3)ncc2NC(=O)c2cc(OC)cc(OC)c2)cc1`: the growth is 23.4%. Take `CCCCn1c(-c2ccc(C(=O)O/N=C(\N)c3ccc(OC)cc3)cc2)nc(-c2ccccc2)c1-c1ccccc1`: the growth was -14.4% (active). As for `CCCCCC/C=C\CCCCCCCCOc1ccc(CCOP(=O)(O)OCC[N+](C)(C)C)cc1`, the growth was 85.5%. On to `COc1cc(CNS(=O)(=O)c2ccc(C)cc2)ccc1OCc1cn(-c2ccccc2)nn1`, for which the growth was 70.7%.

Turning to `CN(C)c1ccc(-c2cc(-c3cccc(NS(C)(=O)=O)c3)nc(N)c2C#N)cc1`, the growth was -20.1% (active).

Consider `Cc1ccc(Nc2nc(N)c3ccccc3n2)cc1Cl`, for which the growth is 48%. On to `O=C1C(Cl)=C(Nc2ccccn2)C(=O)c2ccccc21`, for which the growth is 37.1%. Regarding `CCOc1cc2ncc(C#N)c(Nc3ccc(F)c(Cl)c3)c2cc1NC(=O)/C=C/CN(C)C`, the growth was -43.9% (active). Consider `CCOC(=O)C1C(=O)C(=O)N(C(C)C)C1C(=O)OCC` (stereo not drawn), for which the growth was 98.4%. As for `COc1ccc(C(=O)c2cc(OC)c(OC)c(OC)c2)cc1OC(=O)CCl`, the growth is 63.4%. For `C[C@@H](O)[C@H]1C(=O)N2C(C(=O)O)=C(SC3CN[C@H](C(=O)N(C)C)C3)[C@H](C)[C@H]12` (stereo partly drawn), the growth was 100%. For `CC(=O)N(N=O)c1ccc([N+](=O)[O-])cc1Cl`, the growth is 29.7%. For the molecule `COc1ccccc1/C=C1\Oc2cc(OCCN3CCCC3)ccc2C1=O`, the growth is 56.3%. For `Cn1cc(-c2ccc3cc(-c4ccc(CC(=O)Nc5cc(C(C)(C)C)on5)cc4)cnc3c2)cn1`, the growth is 30.7%.

The record behind these values is PubChem BioAssay (NCI).
